Assay results as given in PubChem BioAssay AID602281 (The Scripps Research Institute Molecular Screening Center, 2012).
The campaign covered roughly 360,000 compounds. About 2,900 (0.81%) were called active. The list comes from a sample in which actives are over-represented; it also holds similar structures and randomly drawn compounds. Values without a mark were called inactive.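 How the source made its calls: active means inhibition above the mean inhibition across every tested compound plus 3 SD (cut at about 22% in these data); inactive means the rest.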

What follows are compounds tested against Perilipin-5 (Homo sapiens) + 1-acylglycerol-3-phosphate O-acyltransferase ABHD5 (Homo sapiens) (UniProt Q00G26+Q8WTS1) (assay: ABHD5-PLIN5 interaction inhibitors, primary screen, cell lysate, split luciferase complementation, luminescence (AID 602281;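 further: 0% = DMSO only wells and the 100% control is not disclosed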)). Details: Split G. princeps luciferase complementation, 4 h, at 4 µM, stronger effect = higher value.
Perilipin-5 (Homo sapiens) + 1-acylglycerol-3-phosphate O-acyltransferase ABHD5 (Homo sapiens), sequence (Q00G26 whole entry, looked up): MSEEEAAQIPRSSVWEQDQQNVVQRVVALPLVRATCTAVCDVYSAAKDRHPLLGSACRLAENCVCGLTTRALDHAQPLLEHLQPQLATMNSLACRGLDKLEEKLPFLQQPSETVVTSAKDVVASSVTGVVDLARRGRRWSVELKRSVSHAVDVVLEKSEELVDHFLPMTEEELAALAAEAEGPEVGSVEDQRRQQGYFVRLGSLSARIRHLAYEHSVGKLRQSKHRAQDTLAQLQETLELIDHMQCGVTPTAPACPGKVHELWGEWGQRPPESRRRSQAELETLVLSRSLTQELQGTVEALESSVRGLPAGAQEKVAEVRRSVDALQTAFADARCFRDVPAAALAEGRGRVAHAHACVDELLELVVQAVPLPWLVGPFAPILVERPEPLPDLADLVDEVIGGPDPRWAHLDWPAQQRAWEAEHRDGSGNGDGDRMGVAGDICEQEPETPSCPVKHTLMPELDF
Perilipin-5 (Homo sapiens) + 1-acylglycerol-3-phosphate O-acyltransferase ABHD5 (Homo sapiens), sequence (Q8WTS1 whole entry, looked up): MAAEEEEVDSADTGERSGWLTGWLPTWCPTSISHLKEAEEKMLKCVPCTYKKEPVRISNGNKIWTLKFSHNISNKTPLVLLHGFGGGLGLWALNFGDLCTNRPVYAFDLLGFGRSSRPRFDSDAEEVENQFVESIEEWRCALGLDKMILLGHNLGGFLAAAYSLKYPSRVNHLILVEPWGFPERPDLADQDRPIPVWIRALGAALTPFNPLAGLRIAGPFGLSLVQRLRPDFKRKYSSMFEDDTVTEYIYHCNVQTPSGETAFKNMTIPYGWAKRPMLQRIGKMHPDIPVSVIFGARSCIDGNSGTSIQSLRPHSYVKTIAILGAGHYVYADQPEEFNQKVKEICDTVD

Going from Cc1ccc(C(=O)NCC(=O)OCC(=O)Nc2cccc(S(=O)(=O)N3CCCC3)c2)cc1C to O=C(NNC(=S)Nc1ccccc1)c1cccc(S(=O)(=O)N2CCOCC2)c1, the inhibition rises from -2.63% to -0.88%.

Going from O=C(CCCN1C(=O)C(c2ccccc2)Oc2cccnc21)Nc1ccccc1Br (configuration not stated) to Cc1ccnc(NC(=O)CCC(=O)N(CC(=O)NCCc2ccccc2)Cc2cccs2)c1, the inhibition falls from 6.82% to 1.17%.

Going from COC(=O)[C@@H]1C[C@@]2(O)[C@H](O)[C@H](O)[C@H](O)C[C@H]2N1Cc1ccc(C(C)(C)C)cc1 to CCC(C)NC(=O)C1CCC(=O)N1Cc1ccc(C)cc1 (configuration not stated), the inhibition falls from 6.53% to 2%.

Going from O=C(c1cccc(F)c1)N1CCC(O)(c2cccnc2)CC1 to C/C(=N/N1CCN(Cc2cccc3ccccc23)CC1)c1cccnc1, the inhibition falls from 0.25% to -14.4%.

Compared with N#CCOc1ccc(C2=NO[C@@H]3[C@@H]4C[C@@H]([C@H]5C(=O)N(c6ccc7c(c6)OCO7)C(=O)[C@@H]45)[C@H]23)cc1, CCOc1cc(S(=O)(=O)NCc2ccc3c(c2)OCO3)ccc1F is higher in inhibition: -3.78% for the first, -2.91% for the second.

Compared with COc1ccc(CN2CCC(C)(Oc3cccc(F)c3)C2)c2ccccc12 (configuration not stated), CC1(Oc2cccc(F)c2)CCN(Cc2ccccc2OC(F)F)C1 (configuration not stated) is lower in inhibition: 1.04% for the first, -9.44% for the second.

First: CCCOC1CCCN(C(=O)c2cc(COc3cncc(Cl)c3)on2)C1 (configuration not stated)
Second: O=C(c1cc(C2CCCCN2S(=O)(=O)c2ccccc2)on1)N1CCOCC1 (configuration not stated)
The inhibition of the first is lower: 1.32% for the first, 3.58% for the second.

Compared with Cc1[nH]c2ccccc2c1C(=O)c1cc([C@H](NC(=O)OC(C)(C)C)C(C)C)sc1N, CSc1nccc(NC(=O)c2ccc(C(C)(C)C)cc2)n1 is higher in inhibition: -16.6% for the first, -0.98% for the second.

First: Cc1ccc(C(=O)Cc2nnc(C)s2)cc1
Second: COC(=O)CN(c1nc(C)c(Cl)c(OC)n1)S(=O)(=O)c1ccc(C)cc1
The inhibition of the first is higher: 10.8% for the first, -6.3% for the second.

Compared with Cc1ccc(SC(C)C(=O)NCc2ccc(F)cc2)cc1 (configuration not stated), Cc1ccc(C(c2sc3nc(C)nn3c2O)N2CCN(c3ccc(F)cc3)CC2)cc1 (configuration not stated) is higher in inhibition: -1.06% for the first, -0.55% for the second.

Going from O=C1CC[C@@H](C(=O)N2CSC[C@@H]2C(=O)Nc2ccc(C(F)(F)F)cc2)N1 to CC(=O)Nc1ccc(NC(=O)CC2CCCC2)cc1, the inhibition rises from -0.42% to 1.52%.

Going from COc1ccccc1C(=O)NCC(=O)OCC(=O)NNC(=O)c1ccc(Br)cc1 to COc1ccc(CCNC(=O)c2ccc(CS(=O)(=O)c3ccc(Br)cc3)o2)cc1OC, the inhibition rises from -4.52% to 5.5%.

Going from CCN1C(=O)/C(=C2\SC(N3CCCCC3)=NC2=O)c2ccccc21 to O=[N+]([O-])c1ccc(S(=O)(=O)Nc2cccc(-c3ccc(N4CCCC4)nn3)c2)cc1, the inhibition falls from -2.55% to -6.73%.

First: CC1(C)CC(=O)C=C(c2cccc3c2Oc2ccccc2S3)C1
Second: NC(=O)c1ccccc1N=Cc1ccc2ccccc2c1
The inhibition of the first is lower: -12.2% for the first, 2.42% for the second.

First: O=C(NCc1ccco1)c1cnn2c(C(F)(F)F)cc(-c3ccco3)nc12
Second: O=C(O)c1cnn2c(C(F)(F)F)cc(-c3ccccc3)nc12
The inhibition of the first is lower: 3.22% for the first, 6.31% for the second.

Going from N#Cc1ccc(-c2nc3c(Cl)cc(C(F)(F)F)cn3c2Cc2ccccc2C(F)(F)F)cc1 to O=C(c1cc2sccc2n1Cc1ccc(F)cc1)N1CCc2ccccc21, the inhibition falls from 0.66% to -4.45%.

Going from COc1ccc(C(=O)CCc2ccccc2O)c(OC)c1 to COc1ccc(C(=O)CCC(=O)Nc2cccnc2)c(OC)c1, the inhibition falls from 0.27% to -5.28%.

Going from CCCn1c(=O)c2[nH]c(C3CCCC3)nc2n(CCC)c1=O to CC1Cc2[nH][nH]c(=O)c2C(C2CCCC2)O1 (configuration not stated), the inhibition rises from 4.3% to 8.22%.

Going from CCc1nnc(NC(=O)C2CC(=O)N(c3ccc4c(c3)OCCO4)C2)s1 (configuration not stated) to CCOc1ccccc1NC(=S)C(=C([O-])c1ccc2c(c1)OCCO2)[n+]1ccc(CC)cc1, the inhibition rises from -9.44% to -7.74%.

Going from O=C(NCc1ccccc1Cl)c1csc([C@@H]2O[C@H](CO)[C@@H](O)[C@H]2O)n1 to COC(=O)C[C@H]1C=C[C@H](NC(=O)c2ccc(F)cc2)[C@@H](CO)O1, the inhibition rises from -7.69% to 7.9%.

First: CCN(C(=O)CSc1nnnn1-c1ccccc1OC)C1CCS(=O)(=O)C1 (configuration not stated)
Second: COc1ccccc1CN(C)c1nnnn1-c1ccccc1
The inhibition of the first is higher: 0.5% for the first, -3.16% for the second.

First: Cc1cc2c(cc1S(=O)(=O)NCc1ccc(Cl)cc1)OCC(=O)N2
Second: O=C(COC(=O)c1ccc(F)c(S(=O)(=O)N2CCOCC2)c1)NCc1ccc2c(c1)OCO2
The inhibition of the first is higher: 5.73% for the first, 2.94% for the second.

First: O=C(CN1C2CCC1CC(NC(=O)C1CC1)C2)NCc1ccccc1 (configuration not stated)
Second: COC(=O)[C@@]12C[C@@H](CC(=O)N3CCC(c4ccccc4)CC3)C(=O)N(Cc3ccccc3)C1=CCC(C)(C)C2
The inhibition of the first is lower: -2.07% for the first, 4.36% for the second.

Going from O=C(O)CC(SCC(=O)Nc1ccc(Br)cc1)C(=O)O (configuration not stated) to Brc1ccc(-c2nn[nH]n2)cc1, the inhibition falls from 0.5% to -0.33%.

Going from CN(CC(=O)NCCc1ccc(F)cc1)CC(=O)Nc1ccc(F)c(F)c1F to COc1ccc(CCNC(=O)CN(c2ccccc2)S(C)(=O)=O)cc1OC, the inhibition rises from 3.93% to 6.8%.

Compared with C/C(=N\NS(=O)(=O)c1ccc(Cl)cc1)c1ccc(NC(=O)c2ccco2)cc1, O=C(Nc1ccc(S(=O)(=O)N2CCOCC2)cc1)C1CCN(S(=O)(=O)c2ccc(Cl)cc2)CC1 is higher in inhibition: -4.17% for the first, -0.02% for the second.

Compared with COC(=O)[C@@]1(Cc2ccc(OC)cc2)[C@H]2c3cc(C(=O)N4CCCC4)n(Cc4ccc(OC(F)(F)F)cc4)c3C[C@H]2CN1C(=O)c1ccccc1, COC(=O)[C@@]1(Cc2ccc(F)cc2)[C@H]2c3cc(C(=O)N4CCCC4)n(C[C@H](O)CO)c3C[C@H]2CN1C(=O)c1ccccc1 is lower in inhibition: 18.3% for the first, 6.42% for the second.

Compared with COC(=O)Nc1ccc(S(=O)(=O)N(C)CC(F)(F)C(F)F)cc1, COc1cccc(OC)c1CN(C)C(=O)c1cnccc1C(F)(F)F is lower in inhibition: 4.74% for the first, 4.28% for the second.

First: CC1CC(C)CN(S(=O)(=O)c2cccc3nonc23)C1 (configuration not stated)
Second: Cc1ccc(NC(=O)c2ccc(Cl)nc2)cc1S(=O)(=O)N1CCOCC1
The inhibition of the first is higher: -3.19% for the first, -3.8% for the second.

Compared with Cc1ccc(-c2ccc(CN3C(C(C)C)C(=O)N(Cc4cn(CCC5OCCCO5)nn4)CCS3(=O)=O)cc2)cc1 (configuration not stated), Cc1nn(C)c(C)c1C(C)NC(=O)c1ccc(OC2CCN(Cc3ccccn3)CC2)cc1 (configuration not stated) is higher in inhibition: -3.62% for the first, 11.1% for the second.

Compared with c1ccc2c(c1)C(=NC1CCCCC1)NC2=NC1CCCCC1, O=C(O)c1cccnc1NC1CCCC1 is lower in inhibition: 10.2% for the first, 7.94% for the second.

Going from O=C(Nc1n[nH]c(C(F)(F)F)n1)c1cccs1 to CC1=NNC(=O)C1CC(=O)N/N=C/c1ccncc1 (configuration not stated), the inhibition falls from 3.2% to 0.97%.

Going from CCCn1c(SCC(=O)Nc2c(C)cccc2C)nnc1C(C)C to CCOC(=O)c1nnn(CC(=O)Nc2cccc(F)c2)c1C(=O)OCC, the inhibition falls from 5.88% to -0.66%.

Going from O=C(c1ccc2c(c1)C(=O)N(c1ccc(Cl)cc1)C2=O)N1CCN(c2ccccn2)CC1 to CC(=O)Oc1ccc(C)cc1N1C(=O)c2ccc(C(=O)O)cc2C1=O, the inhibition falls from 0.95% to 0.33%.

First: Oc1c(C(c2ccco2)N2CCC3(CC2)OCCO3)sc2ncnn12 (configuration not stated)
Second: Cc1ccc(C(c2sc3nc(C)nn3c2O)N2CCN(c3ccccc3)CC2)cc1 (configuration not stated)
The inhibition of the first is higher: 12.2% for the first, 2.33% for the second.

Going from CC(C)(C)C(=O)N1CCC[C@@]1(CO)C(=O)O to CC[C@]12c3[nH]c4cc(CCC(=O)N(C)C)ccc4c3CCN1C(=O)[C@@H](CC(=O)NCCCN(C)C)C[C@@H]2C(=O)N1CCN(C(=O)c2ccco2)CC1, the inhibition falls from 0.41% to -4.19%.

For CC1(Oc2ccccc2-c2ccno2)CCN(Cc2ccc(-c3ccccc3)o2)C1 (configuration not stated), the inhibition was 24.9% (active).
Cc1ccc(SC(CC(=O)c2ccc(C(C)(C)C)cc2)C(=O)O)cc1 (configuration not stated) was tested, and the inhibition was 84.9% (active).
In the case of Oc1ccc2ccccc2c1N=Nc1nccs1, the inhibition is reported as 22.1% (active).
For COC(=O)c1cnn2c(C(F)(F)F)cc(-c3ccco3)nc12, the inhibition was 32.2% (active).
With COc1ccc(C(=O)/C=C/c2cccnc2)c(OC)c1 the inhibition was 22.4% (active).
With COc1ccccc1-n1nnnc1S(=O)(=O)Cc1ccc(Cl)cc1 the inhibition was 27.5% (active).
In the case of O=C(CCl)Nc1ccc(Sc2ccc(NC(=O)CCl)cc2)cc1, the inhibition is reported as 28.2% (active).
With O=C(Nc1ccccc1)c1nnsc1S(=O)(=O)c1ccc(Cl)cc1 the inhibition was 58.3% (active).
With COC(=O)[C@@]1(Cc2ccc(F)cc2)[C@H]2c3cc(C(=O)N4CCCC4)n(Cc4ccc(OC(F)(F)F)cc4)c3C[C@H]2CN1C(=O)c1ccccc1 the inhibition was 22.3% (active).
With CC(C)n1cnc2c(NCc3ccccc3)cc(OCC3CCN(C)CC3)cc21 the inhibition was 52.1% (active).
For COC(=O)c1nc(NC(=O)c2ccc(C(C)(C)C)cc2)n[nH]1, the inhibition was 81.5% (active).
COc1ccc(CCNC(=O)c2nnc(CS(=O)(=O)c3ccccc3)o2)cc1OC was tested, and the inhibition was 23.8% (active).
With O=C(O)c1ccc2c(c1)C(=O)N(c1ccc(/C=C/C(=O)c3ccccc3)cc1)C2=O the inhibition was 50.4% (active).
Cc1nc2sc(C(c3ccco3)N3CCOCC3)c(O)n2n1 (configuration not stated) was tested, and the inhibition was 26.3% (active).
Cc1nc2sc(C(c3ccco3)N3CCC4(CC3)OCCO4)c(O)n2n1 (configuration not stated) was tested, and the inhibition was 22.7% (active).
